# Test results: article PMC5540273 (PLoS ONE, 2017)
# What was measured:
# Settings in all cases: concentration: 1 μM, replicates: in singlicate; n = 1
# BMX = system: BMX
# BRAF = system: BRAF
# BRK = system: T1, BRK
# T1 construct: gene PTK6
# BRSK1 = system: BRSK1
# BRSK2 = system: BRSK2
# BTK = system: BTK
# BUB1 = system: BUB1
# CAMK1B = system: CAMK1B
# CAMK1D = system: CAMK1D
# CAMK1G = system: CAMK1G
# 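Also: KINOMEscan kinase panel screen.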
Compound,%Inh (BMX) [%],%Inh (BRAF) [%],%Inh (BRK) [%],%Inh (BRSK1) [%],%Inh (BRSK2) [%],%Inh (BTK) [%],%Inh (BUB1) [%],%Inh (CAMK1B) [%],%Inh (CAMK1D) [%],%Inh (CAMK1G) [%]
O=C(Nc1n[nH]c2nc(-c3ccccc3)ccc12)C1CC1 [SB-708999],9,4,0,54,37,40,0,35,0,79
Nc1ncc(-c2cn[nH]c2)c2scc(-c3ccc4c(c3)CCN4C(=O)Cc3ccccc3)c12 [GSK2593067],31,0,96.1,0,0,0,11,0,11,19
CN(c1ccc2c(c1)nc(NCc1ccccc1)n2C)c1ccnc(Nc2ccc(CS(C)(=O)=O)cc2)n1.Cl [GW811603],0,96.8,79,0,0,64,0,46,5,0
Cc1ccc(NC(=O)c2cccc(N3CCCCC3)c2)cc1-c1ccc(C(=O)NCC2CC2)cc1 [GSK1917008],26,88,22,6,3,0,23,27,11,0
CN(c1ccc(F)c(NC(=O)c2cccc(OC(C)(C)C#N)c2Cl)c1)c1ccc2nc(NC(=O)C3CC3)sc2n1,0,94,0,4,0,22,34,0,0,2
O=C(Nc1c(F)cccc1F)c1cc(C(=O)c2ccccc2F)c[nH]1 [GSK1326180],18,0,11,0,0,0,31,33,13,6
Cc1ccc(C)c(NC(=O)Nc2ccc(C)c(-c3ccc(C(=O)Nc4ccncc4)cc3)c2)c1 [GSK1398473],0,62,25,0,0,0,4,27,13,0
Nc1cccc(-c2ccc3c(N)n[nH]c3c2)c1 [GSK2193613],5,0,8,58,51,0,21,21,25,4
CC(C)c1nc(-c2cccc(NS(=O)(=O)c3c(F)cccc3F)c2)c(-c2ccnc(Nc3ccc(N4CCOCC4)nc3)n2)s1.Cl [GSK1723980],94,100,96.4,16,37,41,93.1,13,32,2
COc1cccc(NC(=O)NCCNc2ccnc(Nc3ccc(F)cc3)n2)c1 [GSK1379879],4,0,30,0,0,0,58,0,8,0
CCn1c(-c2nonc2N)nc2c(-c3ccccc3)ncc(OCCCN)c21.O=C(O)C(F)(F)F.O=C(O)C(F)(F)F [GSK260205],0,0,0,0,0,0,96.2,7,6,4
COc1cc(Nc2ccnc3cc(-c4ccncc4)ccc23)cc(OC)c1OC.Cl [GW494610],37,60,19,0,9,90,42,2,0,9
CNc1nccc(-c2ccc3c(N)n[nH]c3c2)n1 [GSK2206003],2,0,10,22,15,3,71,0,28,22
O=C(O)C(F)(F)F.O=c1[nH]ccc2nc(N[C@@H]3CCNC3)nc(Nc3cc(Cl)cc(Cl)c3)c12 [GSK2188764],27,0,5,19,8,0,99.2,100,97.9,72
CSc1ccc(NC2=C(c3ccc(Cl)cc3)C(=O)NC2=O)cc1 [SB-317658],11,0,1,0,0,0,0,61,13,0
Cc1nn2c(=O)cc(N3CCO[C@H](C)C3)nc2n1Cc1cccc(Cl)c1Cl [GSK2373693],15,2,13,3,0,0,28,42,9,0
O=C(Nc1n[nH]c2nc(-c3cccc(O)c3)ccc12)C1CC1 [SB-711805],4,46,0,53,17,0,0,0,19,0
c1ccc(Oc2ccc(Nc3ccnc4cc(-c5ccc(CN6CCCCC6)o5)ccc34)cc2)nc1 [GW567143],6,2,96.5,6,0,0,18,0,19,0
Cc1ccc(NC(=O)c2ccnc(N3CCCCC3)c2)cc1-c1ccc(C(=O)NCC2CC2)cc1 [GW775610],0,77,12,9,6,0,0,24,0,0
N#Cc1cnc2cc(-c3cnc(CNCCN4CCOCC4)s3)ccc2c1Nc1ccc(Oc2ccccc2)cc1 [GW664114],62,0,0,0,44,93.9,37,24,12,24
Cc1ccc(NC(=O)c2ccc(Cl)c(Cl)c2)cc1-c1ccc(C(=O)Nc2ccncc2)cc1 [GSK1398460],6,34,10,7,10,0,6,28,24,0
Cl.O=C(Nc1ccc(Oc2ccc3[nH]c(NC(=O)c4ccco4)nc3c2)cc1)Nc1cc(C(F)(F)F)ccc1F [GW683134],1,69,0,0,0,0,30,29,0,0

Compound,%Inh (BMX) [%],%Inh (BRAF) [%],%Inh (BRK) [%],%Inh (BRSK1) [%],%Inh (BRSK2) [%],%Inh (BTK) [%],%Inh (BUB1) [%],%Inh (CAMK1B) [%],%Inh (CAMK1D) [%],%Inh (CAMK1G) [%]
COC(=O)Nc1nc2cc(Oc3ccc(NC(=O)Nc4cccc(SC)c4)cc3)ccc2[nH]1.Cl [GW697999],0,83,15,3,10,2,44,0,7,0
CCNc1nccc(-c2c(-c3ccc(F)cc3)ncn2C2CCN(C)CC2)n1,6,0,0,0,0,0,63,0,17,5
COc1cccc(C2=C(Nc3cccc(O)c3)C(=O)NC2=O)c1 [SB-390771],4,0,33,7,7,0,42,29,13,0
CCn1cnc2c(NCc3ccccc3)ncnc21 [SKF-96418],0,9,0,0,0,0,50,0,1,0
Cc1ccc(-c2ccc3occ(-c4ccc(S(C)=O)cc4)c3c2)nn1 (centres unmarked),0,0,0,0,0,0,5,14,15,7
CC(C)c1nc(-c2ccc(F)c(NS(=O)(=O)c3c(F)cccc3F)c2)c(-c2ccnc(Nc3ccc(N4CCOCC4)nc3)n2)s1 [GSK1804250],90,99.9,94.8,14,0,90,92.7,31,26,4
Cn1cc(-c2ccc3c(c2)CCN3C(=O)Cc2cc(F)cc(F)c2F)c2c(N)ncnc21 [GSK2634140],11,0,22,6,0,0,9,7,28,0
Cc1cc(-c2c(-c3ccc(F)cc3)ncn2CCCN2CCOCC2)nc(N)n1 [SB-222517],5,0,0,0,17,0,0,0,12,44
COc1ccc(C2=C(Nc3cccc(O)c3)C(=O)NC2=O)cc1 [SB-390766],0,6,21,7,49,0,50,73,27,26
Nc1ncc(-c2ccc3nccc(-c4ccncc4)c3c2)cc1S(=O)(=O)N1CCCCC1 [GSK1693850],22,8,18,0,0,0,13,6,25,2
Cc1cc(-c2ccnc(Nc3cccc(C#N)c3)n2)cc(C)c1O [GSK1440913],25,4,25,2,0,14,52,24,8,22
O=C1NC(=O)C(c2ccccc2Cl)=C1Nc1cccc(Cl)c1 [SB-342409],19,0,22,0,0,0,22,3,21,18
Cc1ccc(O)cc1Nc1ccnc2cc(-c3ccc(CN4CCCCC4)o3)ccc12 [GW557777],50,22,99.5,0,0,19,0,0,4,6
CN(C)CCOc1ccc(-c2cc(-c3ccc(Cl)c(O)c3)c(-c3ccncc3)[nH]2)cc1.Cl.Cl [SB-684387],27,96.6,75,0,0,0,83,40,23,0
CCOc1nccc(-c2c(-c3ccc(F)cc3)ncn2C2CCNCC2)n1 [SB-249175],12,5,0,0,11,34,27,31,0,1
COC(=O)Nc1nc2ccc(Oc3ccc(NC(=O)Nc4cc(C(F)(F)F)ccc4F)cc3)cc2[nH]1.Cl [GW654607],0,62,20,0,0,0,13,51,0,0
CN(C)c1ncnc2nc[nH]c12 [SKF-31736],0,9,0,0,0,0,40,0,0,8
Nc1ncnc2scc(-c3ccc(NC(=O)Cc4cc(F)ccc4F)cc3)c12.O=C(O)C(F)(F)F [SB-731254-M],0,4,6,2,38,0,0,0,11,15
CN(c1ccc(NC(=O)Nc2cccc(Cl)c2)cc1)c1ccnc(N)n1.Cl [GW830707],0,0,8,0,12,0,30,15,5,0
Cc1ccc(Nc2ccnc(Nc3ccc(C)c(F)c3)n2)cc1O.Cl [GW582868],12,50,50,0,0,0,44,34,0,0
Fc1cc(Cl)ccc1Nc1ccnc2cc(-c3ccc(CN4CCOCC4)o3)ccc12 [GW560109],35,39,86,13,0,46,25,24,0,0
COC(=O)Nc1nc2ccc(Oc3ccc(CC(=O)Nc4cc(C(F)(F)F)ccc4F)cc3)cc2[nH]1 [GW680903],16,45,20,1,0,0,63,30,0,0

Compound,%Inh (BMX) [%],%Inh (BRAF) [%],%Inh (BRK) [%],%Inh (BRSK1) [%],%Inh (BRSK2) [%],%Inh (BTK) [%],%Inh (BUB1) [%],%Inh (CAMK1B) [%],%Inh (CAMK1D) [%],%Inh (CAMK1G) [%]
CN(C)CCNS(=O)(=O)c1ccc(-c2ccnc3[nH]ccc23)cc1 [GSK977620],9,0,16,19,0,0,29,0,66,8
Cn1cc(-c2ccc3c(c2)CCN3C(=O)Cc2cc(F)cc(C(F)(F)F)c2)c2c(N)ncnc21 [GSK2635225],15,0,44,0,5,0,11,41,11,0
Cn1cc(-c2cnc(N)c3c(-c4ccc5c(c4)CCN5C(=O)Cc4ccccc4)csc23)cn1 [GSK2593074],57,0,92.2,0,7,0,0,0,11,0
Cl.Cl.NC(CNC(=O)c1cc(Br)c(-c2ccnc3[nH]ccc23)s1)c1ccccc1 (centres unmarked) [GSK1322949],5,0,0,50,40,0,77,34,63,27
CC(C)(C)c1ccc(C(=O)Nc2cn3cc(-n4ccnc4)ccc3n2)cc1,0,19,15,31,0,0,7,0,6,7
CC(C)NCC(Cc1ccccc1)NC(=O)c1cc(Br)c(-c2ccnc3[nH]ccc23)s1.Cl.Cl (centres unmarked) [GSK1383281],5,0,0,0,0,0,43,29,27,0
COc1ccc(NC(=O)c2ccoc2)cc1-c1ccc(C(=O)NCC2CC2)cc1 [GW810437],3,0,0,0,4,0,2,19,0,9
Cl.Cl.NCC(NC(=O)c1cc(-c2cccnc2)c(-c2ccnc3[nH]ccc23)s1)c1ccccc1 (centres unmarked) [GSK1323434],36,21,7,5,0,0,77,7,18,3
COc1cccc2c(-c3ccncc3)c(-c3ccc(F)cc3)nn12 [GW468513],11,38,1,3,0,0,90,0,0,1
Cc1cccc(Nc2nc(NCCN)ncc2C(N)=O)c1 [GSK1292139],0,3,0,10,0,0,66,98.1,84,23
Cc1ccccc1CC(=O)N1CCc2cc(-c3cn(C)c4ncnc(N)c34)ccc21 [GSK2603346],2,0,71,0,0,0,10,0,13,19
COc1cc(Nc2nccc(N3CCC(NC(=O)Nc4ccc5c(c4)OCO5)C3)n2)cc(OC)c1OC (centres unmarked) [GSK1379766],0,12,0,0,0,0,43,34,19,9
NCCC(NC(=O)c1cc(Br)c(-c2ccnc3[nH]ccc23)s1)c1ccccc1.O=C(O)C(F)(F)F.O=C(O)C(F)(F)F (centres unmarked) [GSK1307810],25,0,34,1,19,24,68,52,34,21
CN1CCN(Cc2ccc(NC(=O)Nc3ccc(N(C)c4ccnc(Nc5ccc(CS(C)(=O)=O)cc5)n4)cc3)cc2)CC1.Cl [GW827654],69,0,8,19,10,60,51,42,27,23
CN(c1ccc(NC(=O)N2CCN(CCCN3CCOCC3)CC2)cc1)c1ccnc(Nc2ccc(CS(C)(=O)=O)cc2)n1.Cl [GW830899],0,0,27,83,25,0,0,0,5,0
CC(=O)Nc1cn2nc(Oc3cccc(NC(=O)c4cccc(C(F)(F)F)c4)c3)ccc2n1,25,99.7,92.1,0,0,4,0,0,24,0
Cc1cccc(Nc2nc(N[C@H]3CCCC[C@H]3N)ncc2C(N)=O)c1.Cl [GSK986310],13,0,20,16,13,0,89,91.4,61,23
COc1cccc(-c2nc(-c3ccccc3)[nH]c2-c2ccncc2)c1 [SB-610250],0,74,16,0,0,0,95.6,0,5,0
O=C(O)C(F)(F)F.O=c1[nH]ccc2nc(N[C@@H]3CCNC3)nc(Nc3ccc4c(c3)S(=O)(=O)CC4)c12 [GSK2181306],24,0,18,52,46,29,90.5,98.7,98.6,82
O=C(Nc1n[nH]c2cc(-c3cccs3)ccc12)C1CC1 [SB-731284],11,68,0,54,30,54,0,0,6,0
CS(=O)(=O)c1cccc(CNc2nc(Nc3ccc4c(c3)CCC(=O)N4)ncc2C(F)(F)F)c1,0,0,0,0,0,0,0,0,8,0
